Measured values as given in PubChem BioAssay.
“And” between values parts separate entries of the source, which are not always exact repeats. Equal entries are not always repeated. The source made the active and inactive calls.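 How the source made its calls, unless noted: active means mean z-score across replicates of 1.96 or higher in either the MELAS or the Rieske mutant cell line; inactive means the rest.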

How the values were obtained:
[1] = stimulators of nuclear beta-catenin in C2C12, primary screen, imaging, WNT3A-conditioned medium, mouse C2C12, NPC library (AID 1117326; in the data active means nuclear beta-catenin stimulation mostly above about 4.2%, no sharp cut-off; inactive means mostly below about 10%); details: stronger effect = higher value
[2] = growth inhibition of GSK3B-pretreated HCT116 cells – cell-based, CellTiter-Glo, 0.2 to 20 µM (AID 1117336;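 active means compounds lowering colon cancer cell viability after pretreatment blocking the GSK3B kinase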); details: HCT116 viability after GSK3B inhibitor, at 20 µM, stronger effect = higher value
[3] = inhibition of endothelial tube formation, primary screen, imaging, VEGF stimulated, CD31 staining, tube area, NPC library (AID 1117340;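 active means compound that reduces growth-factor-driven endothelial tube area in a mixed cell culture, no cutoff stated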); details: VEGF-stimulated ADSC/ECFC co-culture, at 10 µM, stronger effect = higher value
[4] = HCT116 colon cancer cell growth inhibition, primary screen, CellTiter-Glo luminescence, NPC library (AID 1117342;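 active means compounds that lower survival of HCT116 colon cancer cells in the luminescence readout, no numeric limit stated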); details: at 20 µM (top of the series)
[5] = CellTiter-Glo luminescent readout of SW480 viability loss, NPC library primary (AID 1117343;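 active means compounds that lower viability of the colon cancer cells in the luminescence readout, with no numeric limit stated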); details: CellTiter-Glo luminescence; at 20 µM (top of the series) unless noted
[6] = decreased DLD-1 cellular survival, CellTiter-Glo luminescent readout, NPC compound collection, primary HTS (AID 1117346;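 active means compounds that lower survival of DLD-1 colon cancer cells in the luminescence readout, no cutoff given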); details: DLD-1 viability, CellTiter-Glo luminescence; at 20 µM (top of the series)
[7] = sensitizers of A549 cells to miR-34 induction, primary screen, imaging, A549 dox-inducible miR-34, nuclei and caspase counts (AID 1347080;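 active means compounds whose cell count with miR-34 switched on is under 0.7 times the count with it off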); details: A549 miR-34 inducible, Hoechst nuclei count, 48 h
[8] = viability rescue of complex I mutant cybrids, primary screen, cell-based, galactose medium, ATP luminescence (AID 1645843;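 active means z-score of at least 1.8 in each of two replicates, scored against plate mean and spread of sample wells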;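 further: positive z means more ATP and so rescue of galactose-driven cybrid death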); details: complex I mutant cybrid cells, 72 h, stronger effect = higher value
[9] = hESC survival regulators, cell-based (AID 493140; call rule not given here;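 further: cells exposed to compounds for four days before counting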); details: human embryonic stem cell survival screen; stronger effect = higher value
[10] = stimulators of insulin release from INS-1E, primary screen, cell-based, 5 mM glucose, NPC library (AID 1117329;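 active means compound raises insulin release from rat beta cells at 5 mM glucose, no numeric limit stated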); details: rat INS-1E insulin secretion, at 10 µM, stronger effect = higher value
[11] = glucagon-like peptide 1 release enhancers, primary assay, NCI-H716 cell line, NPC library (AID 1117341;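 active means compound raises GLP1 secretion from the human gut endocrine cells, with no numeric limit stated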); details: NCI-H716 cells, at 10 µM, stronger effect = higher value
[12] = biological target: 6-phosphogluconate dehydrogenase, decarboxylating (Homo sapiens) (UniProt P52209); assay: 6PGD enzyme inhibitors, primary screen, biochemical, human, recombinant enzyme, NADPH absorbance (AID 1159550;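 active means at least 20% inhibition of 6-phosphogluconate dehydrogenase activity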); details: recombinant 6PGD, NADPH absorbance 341 nm; at 10 µM; stronger effect = higher value
[13] = differential killing of epithelial or mesenchymal cells, primary screen, imaging, PC-3E GFP, TEM4-18 mCherry, co-culture (AID 1345086;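 active means compounds killing one labelled cell type while sparing the other, by normalised counts and ratio limits, not self-fluorescent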;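 on all read-outs here: cells exposed to compound for 72 h before imaging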;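 on red/green cell ratio (normalised): normalised mesenchymal count divided by normalised epithelial count so high means epithelial killing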); details: imaging cell counts, at 1 µM; for red/green cell ratio (normalised): actives lie on both sides, counts scaled to control wells, 1 = unselective
[14] = survival rescue of mitochondrial mutant cells in low glucose, primary screen, MELAS cybrids, Rieske KO mouse fibroblasts, CellTiter-Glo (AID 1508586);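 further: z relative to plate mean and SD of compound and empty wells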
[15] = biological target: NAD(+) hydrolase SARM1 (Homo sapiens) (UniProt Q6SZW1); assay: SARM1 TIR NADase inhibitors, cell lysate, NAD-Glo luminescence (AID 1508614;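 active means compound whose remaining NAD level is above about 45 nM, limit read from the data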); details: SAM-TIR HEK293T lysate NADase, at 1 µM, stronger effect = higher value
[16] = biological target: Mitogen-activated protein kinase 7 (Homo sapiens) (UniProt Q13164); assay: ERK5 transactivation activators in reporter cells, primary screen, cell-based, HTS (AID 1508626;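 active means luciferase signal above three times the same-plate solvent-only control wells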;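 further: luciferase driven by Gal4-ERK5 fusion binding five Gal4 sites before minimal TATA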); details: HeLa Gal4-ERK5 transactivation, 18 h, at 5 µM, stronger effect = higher value
[17] = stronger effect = lower value, cell number ratio, induced over uninduced
[18] = measured here: relative caspase fold change +Dox/-Dox
[19] = measured here: total cells with miR-34 induction, stronger effect = lower value
[20] = measured here: total cells without miR-34 induction
[21] = measured here: epithelial PC-3E GFP cell survival
[22] = measured here: mesenchymal TEM4-18 mCherry cell survival
[23] = MELAS cybrid survival, CellTiter-Glo 48 h, stronger effect = higher value
[24] = Rieske KO mouse fibroblast survival, CellTiter-Glo 72 h

Sequence of 6-phosphogluconate dehydrogenase, decarboxylating (Homo sapiens) (P52209 whole entry, looked up): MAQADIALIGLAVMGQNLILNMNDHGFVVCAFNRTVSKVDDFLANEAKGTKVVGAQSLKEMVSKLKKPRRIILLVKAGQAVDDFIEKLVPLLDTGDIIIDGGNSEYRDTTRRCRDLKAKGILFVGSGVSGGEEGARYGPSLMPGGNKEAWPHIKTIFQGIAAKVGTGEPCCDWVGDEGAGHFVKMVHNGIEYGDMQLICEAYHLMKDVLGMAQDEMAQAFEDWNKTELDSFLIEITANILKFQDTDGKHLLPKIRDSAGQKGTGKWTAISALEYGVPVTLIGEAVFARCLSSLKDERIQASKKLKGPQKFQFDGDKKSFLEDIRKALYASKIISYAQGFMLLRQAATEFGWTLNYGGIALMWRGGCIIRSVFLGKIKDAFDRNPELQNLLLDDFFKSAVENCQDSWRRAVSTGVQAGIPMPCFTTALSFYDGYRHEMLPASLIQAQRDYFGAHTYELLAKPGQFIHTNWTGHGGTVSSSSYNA
Sequence of Mitogen-activated protein kinase 7 (Homo sapiens) (Q13164 whole entry, looked up, the tested form may be a part): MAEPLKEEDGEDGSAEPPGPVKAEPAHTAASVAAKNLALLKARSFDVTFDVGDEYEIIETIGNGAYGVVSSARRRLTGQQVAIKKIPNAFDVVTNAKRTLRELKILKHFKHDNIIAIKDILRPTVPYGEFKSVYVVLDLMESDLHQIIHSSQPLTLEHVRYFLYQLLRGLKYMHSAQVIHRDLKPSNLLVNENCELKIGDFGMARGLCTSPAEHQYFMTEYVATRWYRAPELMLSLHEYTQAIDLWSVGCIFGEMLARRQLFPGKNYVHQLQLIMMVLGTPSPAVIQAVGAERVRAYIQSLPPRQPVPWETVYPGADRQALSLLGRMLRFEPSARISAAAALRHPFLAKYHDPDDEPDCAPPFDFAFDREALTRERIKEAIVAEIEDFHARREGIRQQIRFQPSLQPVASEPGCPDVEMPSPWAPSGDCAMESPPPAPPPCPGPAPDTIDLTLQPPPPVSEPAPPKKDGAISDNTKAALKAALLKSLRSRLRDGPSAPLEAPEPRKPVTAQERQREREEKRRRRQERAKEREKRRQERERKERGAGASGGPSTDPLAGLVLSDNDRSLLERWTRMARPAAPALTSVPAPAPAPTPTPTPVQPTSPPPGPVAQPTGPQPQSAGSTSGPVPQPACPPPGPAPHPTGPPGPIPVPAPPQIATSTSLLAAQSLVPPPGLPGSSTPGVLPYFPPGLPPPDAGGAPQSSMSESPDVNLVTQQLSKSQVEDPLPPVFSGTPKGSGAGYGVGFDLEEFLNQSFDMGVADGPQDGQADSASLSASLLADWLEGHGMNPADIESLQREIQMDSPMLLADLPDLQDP
Sequence of NAD(+) hydrolase SARM1 (Homo sapiens) (Q6SZW1 whole entry, looked up, the tested form may be a part): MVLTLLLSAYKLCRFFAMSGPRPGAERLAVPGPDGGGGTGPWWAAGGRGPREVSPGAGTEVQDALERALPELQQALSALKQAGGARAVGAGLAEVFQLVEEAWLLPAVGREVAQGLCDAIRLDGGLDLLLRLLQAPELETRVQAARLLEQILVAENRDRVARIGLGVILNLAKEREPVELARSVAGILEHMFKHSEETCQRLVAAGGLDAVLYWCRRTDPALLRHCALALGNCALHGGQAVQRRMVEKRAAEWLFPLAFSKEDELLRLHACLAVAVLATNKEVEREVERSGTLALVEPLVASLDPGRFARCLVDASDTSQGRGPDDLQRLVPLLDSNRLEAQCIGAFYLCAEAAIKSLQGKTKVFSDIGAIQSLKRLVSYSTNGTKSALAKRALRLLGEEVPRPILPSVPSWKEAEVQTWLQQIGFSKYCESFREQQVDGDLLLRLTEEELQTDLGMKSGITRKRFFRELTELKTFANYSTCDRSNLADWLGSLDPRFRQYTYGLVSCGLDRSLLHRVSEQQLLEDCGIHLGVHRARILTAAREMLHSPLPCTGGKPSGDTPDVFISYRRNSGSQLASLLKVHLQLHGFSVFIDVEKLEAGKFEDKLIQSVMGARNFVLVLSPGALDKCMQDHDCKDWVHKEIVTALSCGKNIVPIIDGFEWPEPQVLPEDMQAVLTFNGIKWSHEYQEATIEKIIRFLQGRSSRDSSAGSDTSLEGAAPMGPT

SMILES: CC(COc1ccccc1)NN (stereo not drawn)
- nuclear beta-catenin stimulation ([1]; at 10 µM): 1.8% (inactive)
- nuclear beta-catenin stimulation ([1]; stimulation, at 2 µM): 5.4%
- viability decrease [2]: 26.7% (inactive)
- tube area decrease [3]: 1.6% (inactive)
- inhibition of viability [4]: 8% (inactive)
- viability decrease (inhibition) [5]: 19.2% (inactive)
- viability decrease (inhibition) [6]: 7.4% (inactive)

SMILES: FC(F)(F)C(F)(F)C(F)(F)C(F)(F)C(F)(F)C(F)(F)C(F)(F)C(F)(F)Br
- nuclear beta-catenin stimulation ([1]; at 10 µM): -0.6% (inactive)
- nuclear beta-catenin stimulation ([1]; stimulation, at 2 µM): 11.4%
- viability decrease [2]: 8.2% (inactive)
- tube area decrease [3]: -4.5% (inactive)
- inhibition of viability [4]: 12.1% (inactive)
- viability decrease (inhibition) [5]: -4.8% (inactive)
- viability decrease (inhibition) [6]: 7.2% (inactive)

SMILES: C[C@@H](C1=C(CCN(C)C)Cc2ccccc21)c1ccccn1
- nuclear beta-catenin stimulation ([1]; at 10 µM): -0.2% (inactive)
- nuclear beta-catenin stimulation ([1]; stimulation, at 2 µM): 8.1%
- viability decrease [2]: 37.5% (inactive)
- inhibition of viability [4]: -11.9% (inactive)
- viability decrease (inhibition) [5]: 63.6% (active)
- viability decrease (inhibition) [6]: -48.2% (inactive)
- fold change [7, 17]: 0.916 (inactive)
- fold change [7, 18]: 0.633
- cell count [7, 19]: 7800
- cell count [7, 20]: 8520
- z-score [8]: -0.445 (inactive)

SMILES: CNCCCN1c2ccccc2CCc2ccccc21
- survival [9]: 2.75 (inactive)
- insulin secretion stimulation [10]: 15.8% (inactive)
- viability decrease [2]: -17.7% (inactive)
- tube area decrease [3]: 12.6% (inactive)
- GLP1 secretion stimulation [11]: 5.9% (inactive)
- inhibition of viability [4]: 37.5% (inactive)
- viability decrease (inhibition) [5]: 104% (active)
- viability decrease (inhibition) [6]: 33.3% (inactive)
- inhibition [12]: 3.76% (inactive)
- red/green cell ratio (normalised) [13]: 1.1 (inactive)
- normalised cell number [13, 21]: 1.36
- normalised cell number [13, 22]: 1.5
- z-score [14, 23]: 0.0784 (inactive)
- z-score [14, 24]: 0.183
- remaining NAD [15]: 10 nM (inactive)
- luciferase signal [16]: 80 AU (inactive)
- z-score [8]: -0.895 (inactive) and -0.71 (inactive)

SMILES: COC(=O)C1=C(C)NC(C)=C(C(=O)OC)C1c1ccccc1[N+](=O)[O-]
- survival [9]: 26.5 (inactive)
- insulin secretion stimulation [10]: 11.4% (inactive)
- viability decrease [2]: 77.9% (active)
- tube area decrease [3]: 1.2% (inactive)
- GLP1 secretion stimulation [11]: 4.4% (inactive)
- inhibition of viability [4]: 58.7% (active)
- viability decrease (inhibition) [5]: 136% (active)
- viability decrease (inhibition) [6]: 93.1% (active)
- inhibition [12]: -13.6% (inactive)
- red/green cell ratio (normalised) [13]: 0.87 (inactive)
- normalised cell number [13, 21]: 1.03
- normalised cell number [13, 22]: 0.9
- z-score [14, 23]: -0.44 (inactive) and 1.42 (inactive) and -0.699 (inactive)
- z-score [14, 24]: 0.0615 and 0.566 and -0.497
- remaining NAD [15]: 10 nM (inactive)
- luciferase signal [16]: 52 AU (inactive)

SMILES: COC(=O)C1=C(C)NC(C)=C(C(=O)OCCN(C)Cc2ccccc2)C1c1cccc([N+](=O)[O-])c1 (stereo not drawn)
- survival [9]: 2.33 (inactive)
- insulin secretion stimulation [10]: 2.9% (inactive)
- viability decrease [2]: 91.4% (active)
- tube area decrease [3]: 14.2% (inactive)
- GLP1 secretion stimulation [11]: -2.4% (inactive)
- inhibition of viability [4]: 104% (active)
- viability decrease (inhibition) [5]: 126% (active)
- viability decrease (inhibition) [6]: 84.9% (active)
- inhibition [12]: -13.8% (inactive)
- red/green cell ratio (normalised) [13]: 0.81 (inactive)
- normalised cell number [13, 21]: 1.09
- normalised cell number [13, 22]: 0.89
- z-score [14, 23]: -0.48 (inactive) and -0.0308 (inactive) and 0.219 (inactive)
- z-score [14, 24]: -0.154 and -0.712 and 0.12
- remaining NAD [15]: 10 nM (inactive)
- luciferase signal [16]: 48 AU (inactive)
- z-score [8]: -1.29 (inactive) and -1.5 (inactive) and 0.665 (inactive)

SMILES: O=C(CCCN1CCC(O)(c2ccc(Cl)cc2)CC1)c1ccc(F)cc1
- survival [9]: 6.08 (inactive)
- insulin secretion stimulation [10]: 10.8% (inactive)
- viability decrease [2]: 75.7% (active)
- tube area decrease [3]: -3.9% (inactive)
- GLP1 secretion stimulation [11]: 7.5% (inactive)
- inhibition of viability [4]: 63.5% (active)
- viability decrease (inhibition) [5]: 66.8% (active)
- viability decrease (inhibition) [6]: 35.5% (inactive)
- inhibition [12]: -6.6% (inactive)
- red/green cell ratio (normalised) [13]: 0.92 (inactive)
- normalised cell number [13, 21]: 0.87
- normalised cell number [13, 22]: 0.8
- z-score [14, 23]: -0.322 (inactive) and 0.952 (inactive) and 0.0534 (inactive)
- z-score [14, 24]: -0.84 and 0.343 and 0.587
- remaining NAD [15]: 10 nM (inactive)
- luciferase signal [16]: 40 AU (inactive)

SMILES: CC(C)NCC(O)COc1cccc2[nH]ccc12 (stereo not drawn)
- survival [9]: 5.75 (inactive)
- insulin secretion stimulation [10]: 0.3% (inactive)
- viability decrease [2]: 17.5% (inactive)
- tube area decrease [3]: 0% (inactive)
- GLP1 secretion stimulation [11]: 1.4% (inactive)
- inhibition of viability [4]: -13.4% (inactive)
- viability decrease (inhibition) [5]: -0.7% (inactive)
- viability decrease (inhibition) [6]: -7.1% (inactive)
- inhibition [12]: 11.4% (inactive)
- red/green cell ratio (normalised) [13]: 1.41 (inactive)
- normalised cell number [13, 21]: 0.83
- normalised cell number [13, 22]: 1.17
- z-score [14, 23]: -0.583 (inactive) and -0.452 (inactive)
- z-score [14, 24]: -0.0517 and -0.221
- remaining NAD [15]: 10 nM (inactive)
- luciferase signal [16]: 84 AU (inactive)

SMILES: O=C(O)C1CCC1
- nuclear beta-catenin stimulation ([1]; at 10 µM): -0.9% (inactive)
- nuclear beta-catenin stimulation ([1]; stimulation, at 2 µM): 6.2%
- viability decrease [2]: -0.7% (inactive)
- inhibition of viability [4]: 13.6% (inactive)
- viability decrease (inhibition) [5]: 1.4% (inactive)
- viability decrease (inhibition) [6]: 6.3% (inactive)

SMILES: COc1ccccc1N1CCN(CCCCNC(=O)c2ccc(-c3ccc(C(C)=O)cc3)cc2)CC1
- nuclear beta-catenin stimulation ([1]; at 10 µM): 9.8% (inactive)
- nuclear beta-catenin stimulation ([1]; stimulation, at 2 µM): 9.2%
- viability decrease [2]: 55.6% (active)
- inhibition of viability [4]: 51.4% (active)
- viability decrease (inhibition) [5]: 69.7% (active)
- viability decrease (inhibition) [6]: 13.8% (inactive)
- fold change [7, 17]: 0.929 (inactive)
- fold change [7, 18]: 0.93
- cell count [7, 19]: 8920
- cell count [7, 20]: 9600
- z-score [8]: -0.635 (inactive)

SMILES: COc1ccc2c(c1)C(=O)N(CCc1ccc(S(=O)(=O)NC(=O)NC3CCCCC3)cc1)C(=O)C2(C)C
- survival [9]: 22.9 (inactive)
- nuclear beta-catenin stimulation ([1]; at 10 µM): 0.7% (inactive)
- nuclear beta-catenin stimulation ([1]; stimulation, at 2 µM): 10.6%
- viability decrease [2]: 87.4% (active)
- inhibition of viability [4]: 68% (active)
- viability decrease (inhibition) [5]: 87.1% (active)
- viability decrease (inhibition) [6]: 94% (active)
- fold change [7, 17]: 0.971 (inactive) and 0.893 (inactive)
- fold change [7, 18]: 0.765 and 0.69
- cell count [7, 19]: 9100 and 8180
- cell count [7, 20]: 9360 and 9160
- z-score [14, 23]: -0.157 (inactive) and 0.277 (inactive)
- z-score [14, 24]: -0.221 and -0.0621

SMILES: CC(C)OC(=O)C(C)(C)Oc1ccc(C(=O)c2ccc(Cl)cc2)cc1
- survival [9]: 16.9 (inactive)
- nuclear beta-catenin stimulation ([1]; at 10 µM): 1.9% (inactive)
- nuclear beta-catenin stimulation ([1]; stimulation, at 2 µM): 6.9%
- viability decrease [2]: 81.1% (active)
- inhibition of viability [4]: 81.4% (active)
- viability decrease (inhibition) [5]: 75.1% (active)
- viability decrease (inhibition) [6]: 57.5% (active)
- inhibition [12]: 13.2% (inactive)
- red/green cell ratio (normalised) [13]: 1.01 (inactive)
- normalised cell number [13, 21]: 1
- normalised cell number [13, 22]: 1
- z-score [14, 23]: 0.204 (inactive) and 1.22 (inactive) and 0.396 (inactive)
- z-score [14, 24]: 0.718 and 0.00922 and -0.202
- remaining NAD [15]: 10 nM (inactive)
- luciferase signal [16]: 56 AU (inactive)
- z-score [8]: -1 (inactive) and -1.21 (inactive) and -1.85 (inactive)
